hNpr1 antagonist: Natriuretic polypeptide receptor (hNpr1) antagonism - Primary qHTS. Atrial natriuretic peptide receptor 1 (Homo sapiens), P16066. HEK293 hNpr1 GloSensor cGMP, ANP-stimulated luminescence. Potency, µM (series often up to 46.3 µM), most hits filed as inhibitors. hit rate 1.6% among 76,000; calls by dose curve; note: nearly all actives have a fitted effect of over 60% in size
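Compound pre-incubated 30 min at room temperature on GloSensor-loaded HEK293 cells stably carrying hNpr1 and the pGS-40F cGMP biosensor. Stimulation uses hNppA at 0.1 nM final; luminescence is taken at baseline and 20 min post-agonist.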
FLuc inh: Firefly luciferase inhibition profiling of diverse chemical library using quantitative high-throughput screening; Luciferin 4-monooxygenase (Photinus pyralis), P08659; purified P. pyralis luciferase, luminescence, biochemical; Potency, µM (titrated, usually from 115 µM), most hits filed as inhibitors; hit rate 2.5% among 76,000; AID 1347043, 2019; note: nearly all actives have a fitted effect of over 65% in size
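Luminescence read by CCD imager after adding enzyme (10nM final) to wells holding compound, titrated in qHTS. Substrates 10uM each D-luciferin and ATP; buffer 50mM Tris acetate pH 7.5, 10mM Mg acetate, Tween-20, BSA.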
GPT2 inhibitor: Primary qHTS assay for inhibitors of Glutamate pyruvate transaminase 2 (GPT2). Alanine aminotransferase 2 (Homo sapiens), Q8TD30. Recombinant GPT2, coupled pyruvate oxidase/HRP Amplex Red fluorescence. Potency, µM (titrated, usually from 57.7 µM), usual class: inhibitors. hit rate 0.25% among 100,000. AID 1671188, 2021; note: nearly all actives have a fitted effect of over 60% in size
Target sequence (Q8TD30 whole entry, looked up): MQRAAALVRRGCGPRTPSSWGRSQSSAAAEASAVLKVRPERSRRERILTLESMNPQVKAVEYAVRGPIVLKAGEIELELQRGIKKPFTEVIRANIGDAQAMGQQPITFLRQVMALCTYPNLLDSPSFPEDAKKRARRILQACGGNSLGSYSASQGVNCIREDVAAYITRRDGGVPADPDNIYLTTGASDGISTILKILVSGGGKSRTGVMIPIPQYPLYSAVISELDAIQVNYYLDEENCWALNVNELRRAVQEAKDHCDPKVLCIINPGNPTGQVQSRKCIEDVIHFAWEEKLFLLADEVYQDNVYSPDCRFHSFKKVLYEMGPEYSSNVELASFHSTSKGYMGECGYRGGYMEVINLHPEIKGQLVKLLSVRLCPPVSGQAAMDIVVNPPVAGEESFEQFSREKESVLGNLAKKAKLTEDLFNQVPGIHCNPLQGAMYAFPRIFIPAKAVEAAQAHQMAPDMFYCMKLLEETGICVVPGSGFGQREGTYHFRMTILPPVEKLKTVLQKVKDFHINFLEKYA
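Fluorescence of coupled pyruvate oxidase/HRP/Amplex Red system (50uM Amplex, 30 min, dark) reports pyruvate formed by GPT2. Enzyme reaction: 10ng/uL GPT2, 2mM L-alanine, 250uM a-KG, 30 min room temperature, pH 7.5; 50uM AOA control.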
HEK293 tox: Cytotoxic Profiling in HEK 293 Cell Line of Diverse Libraries Using Quantitative High-Throughput Screening | hit rate 6.6% among 94,000 | Potency, µM (titrated, usually from 115 µM), usual class: inhibitors | HEK 293 viability, ATP luminescence (CellTiter-Glo), 48-72 h; note: nearly all actives have a fitted effect of over 60% in size
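Cytotoxicity was scored by loss of ATP-coupled luminescence (CellTiter-Glo) in HEK 293 cells. Compound treatment ran 48 or 72 hr at 37 degree Celsius, 5% CO2, 95% humidity.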
NIH3T3 tox: Cytotoxic Profiling in NIH 3T3 Cell Line of Diverse Libraries Using Quantitative High-Throughput Screening. Potency, µM (series often up to 96.7 µM), actives largely listed as inhibitors. NIH 3T3 viability, CellTiter-Glo ATP luminescence, 48-72 h. hit rate 4.3% among 94,000; note: nearly all actives have a fitted effect of over 55% in size
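Cells were seeded at 400 per well, treated with pin-transferred compound, and kept 48 or 72 hr at 37 °C before CellTiter-Glo addition and luminescence imaging of cellular ATP.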
A number is an active result; 0 = inactive; ? = inconclusive; - = no result given. An excerpt weighted towards active compounds, which were near 10% of everything screened. Unless noted, calls come from the whole dose curve; as a rule, active = well fitted curve in the direction sought with a large enough effect; inconclusive = small, poorly fitted or top-dose-only effect, or another doubt; inactive = no such curve, though single readings can be large; an effect the other way counts as inactive or inconclusive.

SMILES	hNpr1 antagonist	FLuc inh	GPT2 inhibitor	HEK293 tox	NIH3T3 tox
O=C(O)CCC(=O)N1Cc2ccccc2CC2(CCN(Cc3cccnc3)C2)C1 (stereo not given)	-	-	0	0	0
CC(C)C[C@@H]1N[C@H](C(=O)NCc2ccccc2)Cc2c[nH]c3cccc1c23	0	0	0	35µM	32µM
C=CCn1cc2c3c(cccc31)[C@H](CC(C)C)N[C@H](C(=O)NC1CCCC1)C2	0	0	0	39.8µM	31.6µM
CC(C)CNC(=O)c1cn2cc(-c3cccc(C(F)(F)F)c3)sc2n1	-	-	0	?	?
COc1ccc(C2=NOC3(CCN([S+](=O)([O-])c4c(C)noc4C)C3)C2)cc1 (stereo not given)	0	0	0	?	?
CC(C)CN1C[C@@H](NC(=O)c2cccnc2)C[C@H]1CO	0	0	0	0	0
CCN(CC)C(=O)N1CCC(c2noc(COc3ccc(F)cc3)n2)C1 (stereo not given)	-	-	0	44.7µM	?
COc1ccc(-c2ccc(C(=O)N3CCN([S+](C)(=O)[O-])CC3)cc2)nn1	-	-	-	0	0
CCc1[nH]c2c(CNC(=O)c3c(C)cc(C)n(C)c3=O)cc(F)cc2c1C	0	0	0	0	0
CCOc1ccc2c(n1)CCN(C(=O)c1ccc(C(C)C)cc1)C2	0	32µM	0	?	?
O=C1c2cnc(-c3ccsc3)nc2OCCN1CC1CC1	0	?	?	?	0
Cc1ccccc1-n1nc(C)c([C@H]2C=C[C@@H](OC(=O)N[C@H](C)c3ccccc3)C2)c1C	0	0	0	?	?
Cc1ccc(C(=O)N2CCC(n3cc(-c4nc(C(C)C)no4)nn3)CC2)s1	0	0	0	?	0
O=C1c2cc(N3CCOCC3)nc(-c3cccc(CO)c3)c2CN1Cc1ccccc1	0	0	0	79µM	0
COc1cccc(OCC(=O)c2ccc3c(c2)N(C(C)C(=O)NCCc2ccccc2)C(=O)CO3)c1 (stereo not given)	0	0	0	?	?
Cc1cccc(C)c1CN1CC2(COCC1=O)CN(c1ccc(C(F)(F)F)cn1)C2	0	0	0	?	89µM
COc1ccccc1C(=O)N1CCC2(CC1)CC(=O)Nc1ccccc1O2	0	0	?	45µM	0
CC1=NS(=O)(=O)N(C)C=C1C(=O)OCc1nc(-c2ccc(Cl)cc2)no1	10µM	?	0	?	0
CC1=C[C@@H](CN(C)CCC#N)[C@H](C(C)C)C[C@H]1Cc1nnc(-c2ccccc2F)o1	?	0	0	79µM	?
CN(C)c1cccc(-c2nc(N3CCOCC3)cc3c2CN(Cc2cnn(C)c2)C3=O)c1	0	0	0	?	45µM
Cc1ccccc1C(=O)N1CCN(Cc2ccccc2-c2ccccc2F)CC1	-	-	0	?	?
CCN1Cc2cc(OC)ccc2N(CC(O)COc2ccc(OC)cc2)CCC1=O (stereo not given)	-	-	-	0	?
C[S+](=O)([O-])NC1CCN(c2ccc3nnc(-c4ccccc4)n3n2)CC1	-	-	-	0	0
Cc1csc(Nc2ccc3c(n2)CN(C)C(=O)CO3)n1	0	0	?	18µM	32µM
Cc1ccc(CN2CCC(N3CC(OCC4CC4)C34CCOCC4)CC2)cc1C (stereo not given)	0	0	0	?	?
SMILES	hNpr1 antagonist	FLuc inh	GPT2 inhibitor	HEK293 tox	NIH3T3 tox
Cc1ccc(C2Cn3cnc(C(=O)N4CCC(C(=O)NCCCc5ccccc5)CC4)c3CO2)cc1 (stereo not given)	0	32µM	0	0	0
Cc1ccc(-c2cc3c(=O)n(CCNC(=O)C4CCCCC4)ccn3n2)cc1C	0	0.631µM	0	0	0
CC(C)NC(=O)c1cn2cc(-c3ccccc3)sc2n1	-	-	0	71µM	?
O=C(Cc1c[nH]c2ncc(-c3ccccc3)cc12)N1CC[S+](=O)([O-])CC1	0	?	0	0	?
COc1ccc(C(=O)N2CCN3C(=O)c4cc(-c5ccc(Cl)cc5)ccc4NC(=O)[C@@H]3C2)cc1	0	0	0	32µM	28µM
O=C(NC1CCCCCC1)c1cc(-c2ccc(Cl)cc2Cl)c2nncn2n1	-	-	0	40µM	?
O=C1COc2ccc(-c3cccnc3)nc2CN1Cc1ccc(C(F)(F)F)cc1	0	0	?	?	?
O=C(Nc1cccc(C(F)(F)F)c1)N[C@H]1CO[C@H]2[C@@H]1OC[C@@H]2Nc1nccc(C2CCCC2)n1	0	0	0	?	79µM
Cc1nc(C(=O)N2CCOc3c(O)cc(-c4cccc(Cl)c4)cc3C2)cs1	?	0	0	17.8µM	?
COc1ccc2nc3n(c2c1)[C@@H](CNC(=O)c1ccccc1)COC3	0	0	0	0	?
Cc1cc(C)n(CCCNC(=O)c2cc(COc3ccc4sc(C)nc4c3)on2)n1	0	0	0	0	0
O=C(C[C@H]1NC(=O)c2ccccc2NC1=O)Nc1nc(-c2cccnc2)cs1	0	0	0	45µM	?
O=C(NCC1CCCCC1)c1noc(-c2ccc[nH]c2=O)n1	0	0	?	0	0
Cc1noc(C)c1[S+](=O)([O-])N1CCN(CCn2nc3n(c2=O)CCCC3)CC1	-	-	-	0	0
COc1ccccc1C(=O)NC[C@@H]1C=C(C)[C@H](Cc2nc3ccccc3[nH]2)C[C@H]1C(C)C	?	0	0	?	32µM
O=[S+]([O-])(c1ccccc1)N1CC2(COCCN(Cc3ccc(Cl)cc3)C2)C1	0	0	0	?	?
CCc1nc2c(c(-c3ccc(O)cc3)n1)CN(CCC(C)C)CC2	0	0	0	0	?
Cc1nn(-c2ccccc2)c2c1C(C)N(C1CCN(C(=O)c3ccccc3)CC1)C2=O (stereo not given)	-	-	-	35.5µM	?
COc1ccc2nc(C[C@@H]3C[C@@H](C(C)C)[C@H](CN)C=C3C)[nH]c2c1	0	0	0	?	71µM
Cc1cc(N2CCCN(c3ccncc3)CC2)n2nc(C)c(C)c2n1	0	0	0	0	0
CC(=O)NCC(=O)N1Cc2ccccc2CC2(CCCCN2CC2CCNCC2)C1 (stereo not given)	-	-	0	0	0
CC(C)(C)c1nc(C(=O)N2CCCC2)n2ccccc12	-	-	0	?	?
O=C(c1ccccc1)N1CCC2(CC1)CC(N(Cc1ccc(F)cc1)C1CC1)CCO2 (stereo not given)	0	0	0	45µM	?
Cc1ccc(CNC(=O)c2noc(-c3ccc4c(c3)OCO4)n2)cc1	0	?	0	?	0
CNC(=O)c1cccc(-c2ccc(C(C)(C)C#N)cc2)n1	0	0	0	?	?
Cc1ccc2c(n1)OC1(CCCC1)CN(Cc1ccc3c(c1)OCO3)C2=O	-	-	0	?	?

Screening data: PubChem, National Center for Advancing Translational Sciences (NCATS)
